The list is not random: actives were taken first. Their share in the collection is about 3.5%.
GPR151 activ: activators of human GPR151, primary screen, cell-based, PathHunter beta-arrestin, luminescence. PathHunter beta-arrestin GPR151 cells. AID 1508602, 2020. activation, % at 11.2 µM. G-protein coupled receptor 151 (Homo sapiens), Q8TDV0. 650,000 tested, 1% active; in the data active means activation above about 4.9%;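 further: 0% = median of compound wells and 100% = cells with positive control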
TEAD-YAP inh: TEAD-YAP interaction inhibition, primary screen, TEAD-YAP interaction inhibitor project, luminescence, HEK-TIYL cells. TEAD-Gal4/YAP UAS-luciferase luminescence. inhibition, % at 9.12 µM. 640,000 tested, 1.4% active. AID 1259422, 2018; in the data active means inhibition above about 32%;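 further: 0% = median of test compound wells and 100% = reference inhibitor wells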
FBW7 act: FBW7 E3 ligase activators, primary screen, biochemical, AlphaScreen, human | F-box/WD repeat-containing protein 7 (Homo sapiens), Q969H0 | AlphaScreen FBW7–phospho-cyclin E peptide binding, activator screen | normalized activity (activation), % at 26.1 µM | 650,000 tested, 0.13% active | AID 1259310, 2017; in the data active means normalized activity above about 1.9%;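 further: purified mutant Fbw7 with reduced substrate affinity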
MITF inh: MITF inhibitors, primary screen, biochemical, AlphaScreen, human; AlphaScreen MITF homodimerization, bead proximity signal; 650,000 tested, 0.91% active; inhibition, % at 2.6 µM; AID 1259374, 2018; Microphthalmia-associated transcription factor (Homo sapiens), O75030; in the data active means inhibition above about 50%;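 further: 0% = vehicle wells with protein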
Target sequence (O75030 whole entry, looked up): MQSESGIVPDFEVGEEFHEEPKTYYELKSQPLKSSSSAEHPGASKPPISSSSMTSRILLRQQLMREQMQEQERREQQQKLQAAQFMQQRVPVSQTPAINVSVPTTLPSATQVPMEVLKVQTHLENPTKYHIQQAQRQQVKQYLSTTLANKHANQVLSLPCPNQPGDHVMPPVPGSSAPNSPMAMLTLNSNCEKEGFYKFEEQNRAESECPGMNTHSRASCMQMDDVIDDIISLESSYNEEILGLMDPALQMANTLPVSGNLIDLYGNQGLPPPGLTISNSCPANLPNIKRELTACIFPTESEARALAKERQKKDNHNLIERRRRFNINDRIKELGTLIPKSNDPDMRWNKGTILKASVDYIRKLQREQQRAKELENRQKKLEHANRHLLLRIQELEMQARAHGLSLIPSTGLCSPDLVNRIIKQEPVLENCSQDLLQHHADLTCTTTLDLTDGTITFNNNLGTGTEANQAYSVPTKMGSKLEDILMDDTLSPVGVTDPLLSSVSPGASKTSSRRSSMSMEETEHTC
GPR151 conf act: GPR151 activators, triplicate retest, confirmation, cell-based, PathHunter beta-arrestin, luminescence. shares compounds with GPR151 activ. GPR151 PathHunter beta-arrestin cells, 90 min; % of EA-reagent control over plate median. activation, % at 11.2 µM. 6,700 tested, under 10 active. AID 1508609, 2020;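 active means mean percent activation across replicates above the confirmation screen cutoff of 4.91%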
GPR119 counter: GPR119 activators in beta-arrestin cells, counter-screen for GPR151 activator project, cell-based, PathHunter beta-arrestin, luminescence, triplicate | shares compounds with GPR151 activ | 90 min; 0 = compound-well median, 100 = enzyme-acceptor control | activation, % at 11.2 µM | 6,700 tested, 0.3% active | AID 1508611, 2020;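 active means mean percent activation in the counterscreen above 29.09%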;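 further: counterscreen on off-target GPR119 to flag nonselective hits from the GPR151 activator screen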
* = called active by the depositor; x = not tested or not shown.

SMILES	GPR151 activ	TEAD-YAP inh	FBW7 act	MITF inh	GPR151 conf act	GPR119 counter
C=CCNC(=S)NNC(=O)COc1ccc2cc(Br)ccc2c1	9.7*	-74	0	-10	0	-4
Cc1ccc(NC(=O)N2CCCCC2C)cc1 (stereo unspecified)	0	-17	0	13	x	x
COc1cccc(CN2CCN(C(=O)c3cc(Br)cs3)CC2)c1	5.8*	-2	0	-2	1	11
COc1cccc(CN2CCN(C(=O)c3c(OC)cccc3OC)CC2)c1	0	4	0	17	x	x
Cc1cccc(N2CCN(C(=O)c3cccnc3SCc3ccccc3Cl)CC2C)c1 (stereo unspecified)	6.8*	10	0	-3	0	-8
COC(=O)c1cc(Nc2cccc(F)c2)c2cccc(OC)c2n1	7.9*	4	0	-14	0	-3
COC(=O)C1=C(C)N(c2ccc(F)cc2)C(=O)/C1=C\c1ccc(N(C)C)cc1	0	-1	0	6	x	x
COc1ccc(C2=NN(C(C)=O)C(c3ccccc3)C2)cc1OC (stereo unspecified)	1	-17	1	10	x	x
Cn1c(SCC(=O)NCCc2ccccc2)nnc1-c1ccncc1	6.1*	5	0	5	1	1
CC(C)N1CCC(=NNc2ccc(S(=O)(=O)N3CCOCC3)cc2[N+](=O)[O-])CC1	3	9	0	10	x	x
COc1ccc(C(=O)N/N=C/c2ccc(O)c(OC)c2)cc1	-1	-26	0	0	x	x
Clc1ccccc1Nc1ncnc2ccc(Br)cc12	0	-5	0	7	x	x
Cc1ccc(C)c(/C=C2\SC(N)=NC2=O)c1	0	-7	0	-2	x	x
COc1ccc(N2CCN(C(=O)c3ccc(OC(C)=O)cc3)CC2)cc1	-1	-1	0	14	x	x
COc1ccc(/C=C2\SC(N)=NC2=O)cc1OC	9.1*	-2	0	19	0	10
O=C(CSc1nc2ccccc2n1S(=O)(=O)c1ccccc1)NCCc1ccccc1	1	-9	0	-8	x	x
CN(C)CCCN1C(=O)C(=O)/C(=C(\O)c2ccccc2)C1c1ccncc1 (stereo unspecified)	1	-7	0	7	x	x
Cc1nc(C)c(NC(=O)N2CCCCC2C)cc1NC(=O)N1CCCCC1C (stereo unspecified)	4.9*	-1	0	-1	0	0
COc1cc(/C=N/NC(=O)c2ccc(N(C)S(=O)(=O)c3ccccc3)cc2)ccc1O	9.3*	-9	0	5	1	-3
COc1ccc(NC(=O)CC2C(=O)N(c3ccc(Cl)cc3)C(=S)N2CCc2ccc(OC)c(OC)c2)cc1 (stereo unspecified)	0	-4	0	6	x	x
CCCCNc1ncnc(N)c1[N+](=O)[O-]	3	21	0	-1	x	x
CCOC(=O)c1sc(NC(=O)c2ccc([N+](=O)[O-])o2)c(C(=O)OCC)c1C	1	-7	0	1	x	x
CC(C)N(C(=O)Cn1cc(SCC(=O)NCC2CCCO2)c2ccccc21)C(C)C (stereo unspecified)	12*	2	0	-1	0	-2
COc1ccc2nc(SCC(=O)Nc3ccc(Oc4ccccc4)cc3)n(S(=O)(=O)c3ccc(Br)cc3)c2c1	-1	-3	0	12	x	x
CCOC(=O)C1=C(CSc2nc(C)c(C)c(C)c2C#N)OC(N)=C(C#N)C1c1ccc(SC)cc1 (stereo unspecified)	-1	-15	0	-4	x	x
SMILES	GPR151 activ	TEAD-YAP inh	FBW7 act	MITF inh	GPR151 conf act	GPR119 counter
CCOC(=O)N1CCC(NC(=O)C(=O)CC(=O)c2ccc(OC)cc2)CC1	5.4*	13	0	4	0	13
N#CCCn1cc(C=O)c(-c2ccc(-c3ccccc3)cc2)n1	5.5*	-12	0	1	0	-6
Cc1cc(C)c(/C=C2\SC(N)=NC2=O)c(C)c1	7.8*	-3	0	-4	0	-1
COc1ccc(CNc2nc3ccccc3n2CCN2CCOCC2)cc1OC	10.0*	-4	0	6	0	4
O=C(N/N=C/c1cccc(Br)c1)C(=O)Nc1cccc(C(=O)O)c1	0	0	0	2	x	x
O=S(=O)(Nc1ccc(S(=O)(=O)Nc2ccccc2)cc1)c1ccccc1	-1	3	1	17	x	x
C=CCNC(=O)COc1c(C)cc(Br)cc1C	12*	1	0	-10	0	2
COc1ccccc1NC(=O)C(=O)N/N=C/c1ccc(C(=O)O)cc1	5.3*	4	0	14	0	-5
COc1ccc(C(=O)N2CCN(Cc3ccc4ccccc4c3)CC2)cc1	7.7*	36*	-1	47	1	-1
COc1ccccc1OCC(=O)Nc1nc(-c2cccs2)c(NC(C)=O)s1	14*	11	0	3	1	11
CCOC(=O)N1CCC(NC(=O)c2ccc(CSCc3c(F)cccc3Cl)o2)CC1	5.3*	1	0	-17	-2	4
CN(C)CCN1C(=O)C(=O)/C(=C(\O)c2ccc(Cl)cc2)C1c1ccc(Br)cc1 (stereo unspecified)	1	11	0	4	x	x
O=C(N/N=C/c1ccc(C(=O)O)cc1)C(=O)Nc1cccc(Br)c1	9.3*	6	0	1	0	0
COc1cc(OC)cc(C(=O)Nc2nc(-c3ccccc3)c(C(=O)c3ccccc3)s2)c1	-1	2	0	5	x	x
COc1ccc(NC(=O)C(=O)N/N=C/c2ccc(C(=O)O)cc2)c(OC)c1	-1	2	0	9	x	x
Brc1ccc2ncnc(Nc3cccc4ccccc34)c2c1	11*	4	0	9	1	-12
CC1c2cccn2CCN1S(=O)(=O)c1ccccc1Cl (stereo unspecified)	5.9*	6	0	10	0	4
COC(=O)c1cc(Nc2ccc(C)cc2)c2cccc(F)c2n1	2	21	0	0	x	x
Cc1nc(N2CCOCC2)c2c(C)c(C(=O)Nc3c(F)cccc3F)sc2n1	0	-18	0	-17	x	x
CC(=O)N1N=C(c2ccc3nccnc3c2)CC1c1ccccc1 (stereo unspecified)	5.9*	1	0	13	-2	-21
CCOC(=O)N1CCC(Nc2nncc(-c3ccc(OC)cc3)n2)CC1	10*	11	0	-3	0	1
NC(=O)COc1cccc(/C=C2/SC(=Nc3cccc(C(=O)O)c3)NC2=O)c1	-1	-3	0	-2	x	x
C=CCOc1ccc(C(=O)N2CCN(c3ccc(OC)cc3)CC2)cc1	6.1*	-8	1	8	0	5

Screening results as filed in PubChem BioAssay.
